{"source": "PubChem BioAssay (NCATS)", "note": "Records with an inconclusive call do not appear. A number with no mark means an inactive call. Active and inactive are the calls of the source. Calls follow the shape of the dose curve; as a rule, active = well fitted inhibition curve with a large enough effect; inconclusive = small, poorly fitted or top-dose-only effect; inactive = flat fitted curve, though single readings scatter. % is scaled to controls: 0 for no effect and ±100 for the full control effect; potency is read from the fitted curve at half-maximal effect."}
{"system": "NIH3T3", "assay": "Cytotoxic Profiling of Annotated Libraries Using Quantitative High-Throughput Screening (AID 1296008); also: nearly all actives have a fitted effect of over 60% in size", "settings": "Five cell lines viability, CellTiter-Glo ATP luminescence, 48-72 h; max response: active compounds read low", "method_in_brief": "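Cells exposed to compounds for 48 or 72 hr at 37 degrees Celsius. Viability read as ATP-coupled luminescence with CellTiter-Glo after 10 min at room temperature.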", "units": {"max response": "%"}}
{"molecule": "Cn1ncnc1COc1nn2c(-c3cc(F)ccc3F)nnc2cc1C(C)(C)C", "max response": -2.09}
{"molecule": "CC(C)Oc1ccc(C(=O)NC(CNC(=O)CN(C)C)Cc2ccc(-c3cn4cccc(C(C)O)c4n3)cc2)cc1Cl", "note": "(stereo not drawn)", "max response": -19.5}
{"molecule": "O=C(/C=C/c1ccc(O)cc1)OC1[C@H](O)CC(O)(C(=O)O)C[C@H]1O", "note": "(stereo partly drawn)", "max response": -9.08}
{"molecule": "CCCOC(c1cc2nccc(C(=O)O)c2[nH]1)c1ccccc1Cl", "note": "(stereo not drawn)", "max response": 4.32}
{"molecule": "CC(=O)O[C@@H](CO[C@@H]1O[C@H](CO)[C@H](O)[C@H](O)[C@H]1O)[C@]1(C)C=C2CC[C@@H]3C(C)(C)[C@@H](O)CC[C@@]3(C)[C@@H]2CC1", "max response": 4.41}
{"molecule": "COc1ccc(Cl)c(Nc2nc3ccccc3nc2NS(=O)(=O)c2cccc(NC(=O)C(C)(C)N)c2)c1", "max response": -15.2}
{"molecule": "CCOc1ccc2nc(SCCN3CCOCC3)[nH]c2c1", "max response": 0.835}
{"molecule": "CC(C)(O)/C=C/CC(C)(O)C1C(O)CC2(C)C3CCC4C(C)(C)C(=O)CCC4(C)C3CCC12C", "note": "(stereo not drawn)", "max response": -0.144}
{"molecule": "N#Cc1ccc(C(=O)N2CCC3(CC2)N=C(N)c2c(F)ccc(F)c2N3)cn1", "max response": -5.13}
{"molecule": "NCc1ccc(Nc2ncc(F)c(Nc3ccccc3)n2)cc1", "Potency": "14.6 µM (active)"}
{"molecule": "CN(C)C/C=C/C(=O)Nc1cccc(C(=O)Nc2ccc(Nc3nccc(-c4cccnc4)n3)cc2)c1", "Potency": "10.3 µM (active)"}
{"molecule": "CC1OC2OC(=O)C3(C)CC4=C(CO)C5=C(CC(=O)C4(C)C(C1=O)C23)C(C)(C)OC(=O)C5", "note": "(stereo not drawn)", "max response": -2.31}
{"molecule": "COc1cc(/C=C/CO)cc(OC)c1O[C@@H]1O[C@H](CO[C@@H]2O[C@H](CO)[C@@H](O)[C@H](O)[C@H]2O)[C@@H](O)[C@H](O)[C@H]1O", "max response": -3.2}
